According to PubChem BioAssay (NCATS):
Results filed as inconclusive are left out. Active and inactive are the calls of the source. The call rests on the fitted dose curve; in most records, active means well fitted curve in the direction sought with a large enough effect; inconclusive means small, poorly fitted or top-dose-only effect, or another doubt; inactive means no such curve, though single readings can be large; an effect the other way counts as inactive or inconclusive.

Legend:
[1] = qHTS of pediatric cancer cell lines to identify multiple opportunities for drug repurposing: Primary screen for TC32 cells (AID 1347089); settings: TC32 Ewing sarcoma viability, CellTiter-Glo luminescence, 48 h; series mostly up to 45.8 µM; further: nearly all actives have a fitted effect of over 60% in size
Summary of the method: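 Luminescent CellTiter-Glo read-out of metabolically active TC32 cells after 48 h compound exposure. Primary: MIPE 11-point, 0.78 nM–46 µM; NPC 8-point, 0.59 nM–46 µM. Confirmatory: 11-point dilutions.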

[2] = qHTS of pediatric cancer cell lines to identify multiple opportunities for drug repurposing: Primary screen for A673 cells (AID 1347092); settings: A673 Ewing sarcoma viability, CellTiter-Glo ATP luminescence, 48 h; series mostly up to 46 µM; further: nearly all actives have a fitted effect of over 45% in size
Summary of the method: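 A673 cells (500-1,000 cells/well in growth media) were pre-incubated 5 h at 37 degrees C, then exposed to compounds for 48 h. Viability was read as CellTiter-Glo luminescence; concentration-response curves came directly from the primary screen.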

[3] = qHTS of pediatric cancer cell lines to identify multiple opportunities for drug repurposing: Primary screen for SK-N-MC cells (AID 1347093); settings: SK-N-MC viability, CellTiter-Glo luminescence, 48 h; series mostly up to 46 µM
Summary of the method: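 Metabolically active cells were quantified by ATP-dependent luminescence (CellTiter-Glo, 15 min at room temperature) following 48 h treatment. Cells had been plated at 500-1,000 per well and settled for 5 h beforehand.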

[4] = qHTS of pediatric cancer cell lines to identify multiple opportunities for drug repurposing: Primary screen for BT-37 cells (AID 1347094); settings: BT-37 viability, CellTiter-Glo luminescence, 48 h; series mostly up to 57.3 µM
Summary of the method: (§1)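 Viability was measured as metabolically active cells after 48 hours of treatment, read by CellTiter-Glo luminescence. Compounds were tested at multiple final concentrations, giving concentration-response curves.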

[5] = qHTS of pediatric cancer cell lines to identify multiple opportunities for drug repurposing: Primary screen for NB-EBc1 cells (AID 1347095); settings: NB-EBc1 neuroblastoma viability, CellTiter-Glo luminescence, 48 h; series mostly up to 46 µM
Summary of the method: as §1

[6] = qHTS of pediatric cancer cell lines to identify multiple opportunities for drug repurposing: Primary screen for U-2 OS cells (AID 1347096); settings: U-2 OS viability, CellTiter-Glo luminescence, 48 h; series mostly up to 46 µM; further: nearly all actives have a fitted effect of over 50% in size
Summary of the method: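 Cells (500-1,000/well) in growth media were settled 5 h at 37 degrees C, then given compounds for 48 h. Viability was read as CellTiter-Glo luminescence. Primary runs used MIPE at 11 points (0.78 nM-46 µM) and NPC at 8 points (0.59 nM-46 µM); follow-ups used 11 points.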

[7] = qHTS of pediatric cancer cell lines to identify multiple opportunities for drug repurposing: Primary screen for Saos-2 cells (AID 1347097); settings: Saos-2 viability, CellTiter-Glo ATP luminescence, 48 h; series mostly up to 46 µM; further: nearly all actives have a fitted effect of over 40% in size
Summary of the method: as §1

[8] = qHTS of pediatric cancer cell lines to identify multiple opportunities for drug repurposing: Primary screen for SK-N-SH cells (AID 1347098); settings: SK-N-SH viability, CellTiter-Glo luminescence, 48 h; series mostly up to 57 µM; further: nearly all actives have a fitted effect of over 65% in size
Summary of the method: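 Cells (500-1,000/well) rested 5 h, then received compounds for 48 h; metabolically active cells were measured by CellTiter-Glo luminescence. Final concentrations spanned up to 46 µM (MIPE, 11-point) or 0.59 nM-46 µM (NPC, 8-point) in primary screens, 11-point in follow-ups.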

[9] = qHTS of pediatric cancer cell lines to identify multiple opportunities for drug repurposing: Primary screen for SJ-GBM2 cells (AID 1347091); settings: SJ-GBM2 viability, CellTiter-Glo luminescence, 48 h; series mostly up to 46 µM
Summary of the method: (§2)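 Eight- or eleven-point concentration series, 48 h treatment at 37 degrees C in growth media; readout CellTiter-Glo luminescence. Potency and efficacy were taken from the concentration-response curves.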

[10] = qHTS of pediatric cancer cell lines to identify multiple opportunities for drug repurposing: Primary screen for DAOY cells (AID 1347090); settings: DAOY medulloblastoma viability, CellTiter-Glo luminescence, 48 h; series mostly up to 46 µM; further: nearly all actives have a fitted effect of over 55% in size
Summary of the method: as §2

Measured: Potency
Potency means the concentration at half of the fitted maximal effect.

Cc1ccccc1C(C(=O)NC1CCCCC1)N(C(=O)CNc1ccc(C#N)cc1)c1cccc(F)c1 (configuration not stated)
active: [5] 23.5 µM | [7] 18.7 µM
not listed: [9] | [10]
inactive: all other assays above

O=C1C(CCC(O)c2ccc(F)cc2)C(c2ccc(O)cc2)N1c1ccc(F)cc1 (configuration not stated)
not listed: [9] | [10]
inactive: all other assays above

CN1CCN(c2cccc(Nc3nc4c(-c5ccc(S(C)(=O)=O)cc5)cccn4n3)c2)CC1
active: [3] 1.48 µM
inactive: [1]

O=c1[nH]c(=O)n([C@H]2C[C@@H](O)[C@@H](CO)O2)cc1C(F)(F)F
inactive: [7] | [8]
active: [1] 7.39 µM | [2] 3.72 µM | [4] 3.06 µM | [5] 18.7 µM

C[C@@H](N)c1ccc(C(=O)Nc2ccnc3[nH]ccc23)cc1
active: [9] 11.8 µM | [7] 14.8 µM | [8] 21.5 µM
inactive: [1]

CC(C)N(CCCNC(=O)Nc1ccc(C(C)(C)C)cc1)C[C@H]1O[C@@H](n2cc(Br)c3c(N)ncnc32)[C@H](O)[C@H]1O
active: [2] 18.7 µM | [4] 24.3 µM | [8] 24.1 µM
inactive: [1] | [6]

CCN1CCC(n2cc(CNc3cc(Cl)c4ncc(C#N)c(Nc5ccc(F)c(Cl)c5)c4c3)nn2)CC1
active: [2] 14.8 µM | [4] 24.3 µM | [5] 23.5 µM | [7] 14.8 µM
inactive: [1] | [6]

C[C@@]1(C(=O)Nc2ccc(F)nc2)CCCN1c1nc(Nc2cc(C3CC3)[nH]n2)c2cccn2n1
active: [1] 0.165 µM | [2] 0.0935 µM | [3] 0.001 µM | [7] 1.05 µM | [8] 1.92 µM

O=C(Nc1ccccc1)Nc1ccc(-c2ccc(C(=O)[C@H]3CCC[C@H]3C(=O)O)cc2)cc1
inactive: [1] | [5] | [6] | [7]
active: [2] 11.8 µM | [3] 1.87 µM

NC[C@H]1O[C@H](O[C@@H]2[C@@H](O)[C@@H](O[C@H]3O[C@H](CO)[C@@H](O)[C@H](N)[C@@H]3O)[C@H](N)C[C@@H]2N)[C@H](O)[C@@H](O)[C@H]1O
inactive: [1] | [2] | [4] | [5] | [6] | [7]

CCn1c(-c2nonc2N)nc2cncc(CNC3CCNCC3)c21
active: [2] 14.8 µM | [7] 11.8 µM | [8] 24.1 µM
inactive: [1] | [4] | [6]

CC(=O)OCC(=O)[C@@]12OC(C)(C)O[C@H]1C[C@H]1[C@@H]3C[C@H](F)C4=CC(=O)C=C[C@]4(C)[C@@]3(F)[C@@H](O)C[C@@]12C
inactive: [1] | [2] | [5] | [6] | [8]

O=C(c1ccc(C(=O)N2CCC(N3CCCC3)CC2)c(Nc2ccccc2)c1)N1CCC(N2CCCC2)CC1
not listed: [3] | [9] | [10]
inactive: all other assays above

CCC(=C(CC)c1ccc(O)cc1)c1ccc(O)cc1
active: [2] 18.7 µM | [3] 4.18 µM | [4] 21.7 µM | [5] 5.9 µM | [8] 7.64 µM
inactive: [1] | [6]

NC(=O)c1ncn([C@@H]2O[C@H](CO)[C@@H](O)[C@@H]2O)n1
inactive: [1] | [2] | [4] | [6] | [7] | [8]

CN1CCc2c(n(Cc3ccc(C(=O)NO)cc3)c3ccccc23)C1
active: [2] 14.8 µM | [3] 9.35 µM | [5] 16.6 µM
inactive: [1] | [6] | [7]

O=c1[nH]c(=O)n([C@H]2C[C@@H](O)[C@@H](CO)O2)cc1I
not listed: [1] | [5]
inactive: all other assays above

Nc1[nH]nc2nnc(-c3c(-c4ccccc4)nn4ccccc34)cc12
active: [3] 0.0332 µM | [5] 3.32 µM | [8] 4.29 µM
inactive: [1]

N#CC(=C1Nc2ccccc2S1)c1ccnc(OCc2ccc(CN3CCOCC3)cc2)n1
active: [10] 9.3 nM | [9] 3.32 µM | [2] 0.0235 µM | [3] 0.0053 µM | [4] 0.306 µM | [5] 0.526 µM | [7] 0.0148 µM | [8] 0.482 µM

CN(C)S(=O)(=O)c1ccc2c(c1)C(=Cc1cc3c([nH]1)CCCC3)C(=O)N2
inactive: [1] | [6]
active: [3] 3.72 µM | [8] 3.83 µM

CN(C)CC[C@H](CSc1ccccc1)Nc1ccc(S(=O)(=O)NC(=O)c2ccc(N3CCN(Cc4ccccc4-c4ccc(Cl)cc4)CC3)cc2)cc1[N+](=O)[O-]
active: [10] 18700 nM | [9] 0.0833 µM | [3] 0.0148 µM | [5] 0.0418 µM | [6] 14.8 µM | [7] 9.35 µM | [8] 7.64 µM

CC(C)c1onc(-c2c(Cl)cccc2Cl)c1COc1ccc(C=Cc2cccc(C(=O)O)c2)c(Cl)c1
inactive: [1] | [6] | [7]
active: [3] 16.6 µM

O=C1Nc2ccc(I)cc2C1=Cc1cc(Br)c(O)c(Br)c1
active: [3] 8.33 µM
inactive: [1] | [4] | [6] | [7] | [8]

COc1c(C)c2c(c(O)c1CC=C(C)CCC(=O)O)C(=O)OC2
active: [1] 5.23 µM | [3] 1.18 µM | [5] 0.743 µM

CCCCCCCCCCCCCCCC(=O)O[C@H]1[C@@H](O)[C@@H](O)[C@@H]([C@H](NC(=O)[C@@H]2C[C@@H](CCC)CN2C)[C@H](C)Cl)O[C@@H]1SC
inactive: [1] | [4] | [7]
active: [3] 18.7 µM

C[C@H]1O[C@@H](n2cc(F)c(=O)[nH]c2=O)[C@H](O)[C@H]1O
inactive: [10] | [9] | [6]
active: [5] 4.69 µM

CN(C)c1nc(Cc2ccc(NC(=O)c3ccc(C(F)(F)F)cc3)cc2)nc(N(C)C)c1CC(=O)O
not listed: [2] | [9] | [10]
inactive: all other assays above

Cc1cc(OCCCS(C)(=O)=O)cc(C)c1-c1cccc(COc2ccc3c(c2)OC[C@H]3CC(=O)O)c1
active: [7] 33.2 µM
inactive: [1] | [6] | [8]

COc1c(C)cnc(Cn2cnc3c(Cl)nc(N)nc32)c1C
active: [1] 1.17 µM | [3] 0.132 µM | [5] 0.118 µM | [8] 0.341 µM
inactive: [7]

O=C1NC(=O)C(=Cc2ccc(-c3ccc(F)cc3O)o2)S1
inactive: [1]
active: [5] 5.26 µM

CCOC(=O)[C@H]1O[C@H]1C(=O)N[C@@H](CC(C)C)C(=O)NCCC(C)C
inactive: [10] | [9] | [8]

CN(C)CCOc1ccc(-c2nc(-c3ccc4c(c3)CCC4=NO)c(-c3ccncc3)[nH]2)cc1
active: [4] 30.6 µM | [7] 23.5 µM | [8] 24.1 µM
inactive: [1] | [5]

CCOC(=O)[C@@H](N)CCC(=O)N[C@@H](CSCc1ccccc1)C(=O)N[C@@H](C(=O)OCC)c1ccccc1
inactive: [1] | [5] | [6] | [8]

CCOc1ccccc1N=Nc1c(C)[nH]n(-c2nc(-c3ccccc3)cs2)c1=O
inactive: [1] | [5] | [6]
active: [3] 0.209 µM

Cc1cccc2c1CC[C@H](CN1CCC(c3c(Cl)cccc3Cl)CC1)C[C@@H]2O
active: [3] 9.35 µM | [4] 30.6 µM
inactive: [10] | [9] | [5] | [8]

CC(C)C[C@H](NC(=O)c1cc2ccccc2s1)C(=O)N1CCN(C(=O)[C@H](CO)NS(=O)(=O)c2ccc(Cl)cc2Cl)CC1
inactive: [1]
active: [3] 10.5 µM | [4] 15.3 µM | [5] 26.4 µM | [7] 14.8 µM

Cc1cnc(Nc2cccc(CN3CCOCC3)c2)nc1Nc1cccc(S(=O)(=O)NC(C)(C)C)c1
active: [5] 4.18 µM | [6] 14.8 µM | [7] 5.26 µM
inactive: [1]

CN1[C@H]2CC[C@H]1CC(OC(=O)c1c[nH]c3ccccc13)C2 (some centres not stated)
active: [8] 24.1 µM
inactive: [1] | [4] | [5] | [6]

COc1cc2c(cc1OC)CC(=O)N(CCCN(C)C[C@H]1Cc3cc(OC)c(OC)cc31)CC2
inactive: [1] | [6] | [7]
active: [3] 14.8 µM

CC(C)n1c(C=C[C@H](O)C[C@H](O)CC(=O)O)c(-c2ccc(F)cc2)c2ccccc21
active: [10] 1870 nM | [9] 9.35 µM | [3] 11.8 µM | [4] 19.3 µM | [6] 14.8 µM | [7] 1.87 µM | [8] 6.81 µM

CCCCC(C)(C)[C@H](O)C=C[C@H]1[C@H](O)CC(=O)[C@H]1CC=CCCCC(=O)O
active: [3] 20.9 µM | [5] 5.26 µM
inactive: [10] | [9] | [6] | [7] | [8]

C[C@@H]1[C@H](C)CC[C@]2(C(=O)O)CC[C@]3(C)C(=CC[C@@H]4[C@@]5(C)CC[C@H](O)C(C)(C)[C@H]5CC[C@]43C)[C@@H]12
active: [1] 19 µM | [3] 0.429 µM | [5] 13.6 µM | [8] 17.5 µM
inactive: [4] | [6]

O=C1CN2Cc3c(ccc(Cl)c3Cl)N=C2N1
inactive: [1] | [6] | [7]

CC1(COc2ccc3c(c2)ncn3-c2ccc3cccc(N4CCC(N)CC4)c3n2)COC1
inactive: [8]
active: [10] 46.9 nM | [9] 5.26 µM | [4] 0.001 µM | [6] 29.6 µM | [7] 16.6 µM
